From PubChem BioAssay AID449762 (Southern Research Specialized Biocontainment Screening …, 2010)
The whole screen tested about 330,000 compounds, of which about 1,900 (0.58%) were called active. About 4% were inconclusive and are not listed. A selection follows. Potency and affinity values are given separately. Unmarked numbers belong to inactive results. Rule as the data show it: inconclusive = inhibition above about 70% without an active follow-up result; inactive = below that.

Experiment: M. tuberculosis growth inhibition, HTS (AID 449762);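 also: bacterial growth assessed after seven days of incubation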
Conditions: M. tuberculosis H37Rv growth inhibition, 7H9 media; at 25 µM; stronger effect = higher value

**Q.** For `COCCCn1c(SCC(=O)N2CCOCC2)nc2cc(Cl)ccc2c1=O`, which inhibition is on record?
**A.** -3.72%

**Q.** Which inhibition does the source give for `CCOC(=O)CNC(=S)N(Cc1ccccc1)Cc1cccs1` here?
**A.** 2.83%

**Q.** With `O=C(CN(Cc1ccccc1Cl)C(=O)c1csnn1)NCCc1ccccc1` as the compound, how does the inhibition read?
**A.** 4.65%

**Q.** With `Cc1occc1C(=O)Nc1ccccc1C#N` as the compound, how does the inhibition read?
**A.** -1.21%

**Q.** For `CC(C)CCOC(=O)C1[C@H]2C(=O)N(Cc3cccs3)C[C@]23C=C[C@H]1O3` (some centres not stated), which inhibition is on record?
**A.** 0.09%

**Q.** With `O=c1c2ccccc2ncn1-c1ccc([N+](=O)[O-])cc1[N+](=O)[O-]` as the compound, how does the inhibition read?
**A.** 4.34%

**Q.** Which inhibition does the source give for `O=[N+]([O-])c1ccccc1-n1cnc2ccccc21` here?
**A.** 8.38%

**Q.** Which inhibition does the source give for `COc1cc(C(=O)OCC(=O)NCc2ccccc2)cc(NC(=O)c2ccco2)c1OC` here?
**A.** 6.91%

**Q.** With `C1=C(c2ccccc2)CCN(c2ncnc3nc[nH]c23)C1` as the compound, how does the inhibition read?
**A.** 1.26%

**Q.** Which inhibition does the source give for `COc1ccccc1-n1c(N)c(C(N)=O)sc1=S` here?
**A.** -2.51%

**Q.** With `CC(=O)c1ccc(OC(=O)CCc2nc3ccccc3s2)cc1` as the compound, how does the inhibition read?
**A.** -3.41%

**Q.** With `COC(=O)N1CCN(c2ccc(Cl)c(Cl)c2)CC1` as the compound, how does the inhibition read?
**A.** -0.8%

**Q.** For `CCOC(=O)N1CCN(c2ccc(Cl)c(Cl)c2)CC1`, which inhibition is on record?
**A.** -2.84%

**Q.** Which inhibition does the source give for `N#CCCn1cc(C(=O)Nc2ccc(C(=O)O)cc2)c(-c2cc3ccccc3o2)n1` here?
**A.** -8.4%

**Q.** With `CC(C)C[C@H](CO)Nc1nc(Nc2cccc(Cl)c2)c2ncn(C(C)C)c2n1` as the compound, how does the inhibition read?
**A.** 62.4%

**Q.** With `CC(C)n1cnc2c(Nc3cccc(Cl)c3)nc(NCCCO)nc21` as the compound, how does the inhibition read?
**A.** 27%

**Q.** Which inhibition does the source give for `CC(C)(C)n1nnnc1CN1CCSCC1` here?
**A.** 1.25%

**Q.** With `COC(=O)c1cc(NC2c3ncccc3C(=O)N2Cc2ccccc2)cc(C(=O)OC)c1` (configuration not stated) as the compound, how does the inhibition read?
**A.** 2.2%

**Q.** For `CCOC(=O)c1nnn(-c2nonc2-c2ccccc2)c1C`, which inhibition is on record?
**A.** 7.53%

**Q.** Which inhibition does the source give for `CCOC(=O)c1sc2nc3n(c(=O)c2c1C)CCC3` here?
**A.** -4.9%

**Q.** Which inhibition does the source give for `Cc1c(C(=O)O)sc2nc3n(c(=O)c12)CCC(C)CC3` (configuration not stated) here?
**A.** -4.08%

**Q.** With `COc1ccc(-c2cc(NCc3ccccn3)n3ncnc3n2)cc1` as the compound, how does the inhibition read?
**A.** 65.8%

**Q.** For `COc1ccc(-c2cc(NCCc3ccncc3)n3ncnc3n2)cc1`, which inhibition is on record?
**A.** -2.4%

**Q.** Which inhibition does the source give for `COc1ccc(NC(=O)Cn2c(=O)n(-c3ccc(OC)cc3OC)c(=O)c3c(C)c(C)sc32)cc1` here?
**A.** -0.67%

**Q.** Which inhibition does the source give for `CC(C)N(CC(N)=O)c1ccc(S(=O)(=O)N2CCCC2)cn1` here?
**A.** -5.77%

**Q.** With `NC(=O)C1CCN(C(=O)COc2ccc3ccc(=O)oc3c2)CC1` as the compound, how does the inhibition read?
**A.** -9.39%

**Q.** With `CCOC(=O)C1=C(C)Nc2nc(SCC)nn2C1c1ccc(OC)cc1` (configuration not stated) as the compound, how does the inhibition read?
**A.** 5.22%

**Q.** For `CCOC(=O)C1=C(C)Nc2nc(SC)nn2C1c1ccc(C(=O)OC)cc1` (configuration not stated), which inhibition is on record?
**A.** -5.54%

**Q.** With `O=C(NCc1ccccc1)c1nccnc1CO` as the compound, how does the inhibition read?
**A.** 0.4%

**Q.** With `CN(C)S(=O)(=O)c1ccc(C(=O)NCc2nnc(SCC(=O)c3ccccc3)o2)cc1` as the compound, how does the inhibition read?
**A.** -10.3%

**Q.** With `COc1cc(O)c(C(CCN2CCCC(C)C2)c2cc(OC)c(OC)c(OC)c2)c(OC)c1` (configuration not stated) as the compound, how does the inhibition read?
**A.** -1.23%

**Q.** For `Cc1ccc(-c2nc3ccccc3s2)cc1NC(=O)c1cc(-n2cnnc2)ccc1Cl`, which inhibition is on record?
**A.** 3.06%

**Q.** For `O=C(Nc1ccc(-c2nc3ccccc3s2)cc1)c1cc(-n2cnnc2)ccc1Cl`, which inhibition is on record?
**A.** -1.18%

**Q.** With `Cc1cc(C)c(NC(=O)Cn2ncc3ccccc32)c(C)c1` as the compound, how does the inhibition read?
**A.** -0.59%

**Q.** Which inhibition does the source give for `COC(=O)c1ccc(OC(=O)c2cccs2)cc1` here?
**A.** 19.3%

**Q.** For `Cc1ccc(N2C(=O)C3CCCN3C2=S)c(C)c1` (configuration not stated), which inhibition is on record?
**A.** 5.68%

**Q.** Which inhibition does the source give for `Nc1ncc([N+](=O)[O-])cc1S(=O)(=O)c1ccccc1` here?
**A.** 2.55%

**Q.** Which inhibition does the source give for `NS(=O)(=O)c1ccc(S(=O)(=O)c2ccccc2)nc1` here?
**A.** 1.3%

**Q.** For `C#CCNC(=O)C1=C[C@@H](C)C[C@@H](OCc2ccc(CO)cc2)O1`, which inhibition is on record?
**A.** 2.19%

**Q.** With `COc1ccc(-c2cc(-n3c(C(F)(F)F)nc4ccccc43)n(CCC#N)n2)cc1` as the compound, how does the inhibition read?
**A.** 5.23%

**Q.** With `COc1ccc(-c2cc3nc(-c4ccccc4)cc(N4CCC(O)CC4)n3n2)cc1` as the compound, how does the inhibition read?
**A.** 8.92%

**Q.** For `Cc1ccc(S(=O)(=O)Nc2c(C)n(C)n(-c3ccccc3)c2=O)cc1C(=O)NCc1ccccc1`, which inhibition is on record?
**A.** -5.64%

**Q.** With `Cc1nc2ccc(N=NC3=C(O)CC(C)(C)CC3=O)cc2s1` as the compound, how does the inhibition read?
**A.** 1.45%

**Q.** With `COc1ccc(N=NC2=C(O)CC(C)(C)CC2=O)cc1` as the compound, how does the inhibition read?
**A.** -3.64%

**Q.** Which inhibition does the source give for `COc1ccc(CCN2CC(O)=C(c3nc(C)cs3)C2=N)cc1OC` here?
**A.** 7.01%

**Q.** Which inhibition does the source give for `COc1cccc(OCc2cc(C(=O)NCCN3CCCCC3CO)no2)c1` (configuration not stated) here?
**A.** -19.8%

**Q.** Which inhibition does the source give for `Cc1ccc2nc(-c3ccccc3)c(-c3ccccc3)nc2c1` here?
**A.** 2.44%

**Q.** With `Cc1ccc(NNc2c(C)nc3ccccc3nc2=O)cc1` as the compound, how does the inhibition read?
**A.** 42.5%

**Q.** With `O=C(Nc1ccc(S(=O)(=O)Nc2ncccn2)cc1)c1ccco1` as the compound, how does the inhibition read?
**A.** -1.81%

**Q.** With `COc1ccc(/C=C2\SC(=O)N(CCNC(=O)Cn3[nH]c(=O)c4ccccc4c3=O)C2=O)cc1` as the compound, how does the inhibition read?
**A.** 1.03%

**Q.** With `COc1ccc(C2SCC(=O)N2c2ccc(C)cc2)cc1` (configuration not stated) as the compound, how does the inhibition read?
**A.** -1.14%

**Q.** Which inhibition does the source give for `CCC(=O)N1N=C(c2ccccc2)CC1c1ccc([N+](=O)[O-])cc1` (configuration not stated) here?
**A.** 2.69%

**Q.** Which inhibition does the source give for `COc1ccc(C2CC(c3cccs3)=NN2S(C)(=O)=O)cc1` (configuration not stated) here?
**A.** -0.06%

**Q.** For `COc1ccc(O)c(C2=Nc3ccccc3N=C(c3cccs3)C2)c1`, which inhibition is on record?
**A.** -0.29%

**Q.** For `O=C(O)C1CC(c2ccccc2)=Nc2ccccc2S1` (configuration not stated), which inhibition is on record?
**A.** 13.4%

**Q.** Which inhibition does the source give for `O=C(Nc1ccccc1)N1CCC(O)(c2cccc(C(F)(F)F)c2)CC1` here?
**A.** 1.21%

**Q.** For `CCN(CC)CCCN=C1N[C@@H](c2cccc(F)c2)C(C(=O)OC)=C(C)N1Cc1ccccc1`, which inhibition is on record?
**A.** -0.31%

**Q.** With `CC(C)C(NC(=O)OCc1ccccc1)C(=O)OCC(=O)NCc1ccco1` (configuration not stated) as the compound, how does the inhibition read?
**A.** 8.7%

**Q.** With `Cc1ccc(C(=O)NNC(=O)c2cccc(C)c2)cc1` as the compound, how does the inhibition read?
**A.** -4.89%

**Q.** Which inhibition does the source give for `CCOc1ccc(S(=O)(=O)Nc2ncn[nH]2)cc1` here?
**A.** 1.15%

**Q.** For `CCOC(=O)c1c(C)n(C)c2ccc(OC(=O)c3ccc([N+](=O)[O-])cc3)cc12`, which inhibition is on record?
**A.** 25.7%

**Q.** Which inhibition does the source give for `COc1ccc2c(c1)c(C(C)=O)c(C)n2C` here?
**A.** 4.3%
